The text below walks through data of PubChem BioAssay.

Where “and” joins values, the source holds several entries; their conditions need not be identical. Equal entries are not always repeated. For some of these results: Entries with a potency or affinity are not part of this list. Calls of active or inactive are those of the source. Unless noted, the rule behind the calls is not given here.

Assay [1] in a line: antimalarial activity against Dd2 strain (AID 2302;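 active = growth inhibition above 50% at the single 2 µM test dose, taken to imply half-maximal potency below 2 µM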;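 note: 0% = DMSO untreated growth and 100% = chloroquine plus artemisinin killed control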). The note with it: P. falciparum Dd2 in RBCs, LDH growth readout, 72 h; at 2 µM; stronger effect = higher value.
Assay [2] in a line: HepG2 cytotoxicity, primary screen, cytotoxicity control for P. falciparum antimalarial project, cell-based, ATP luminescence (AID 2303;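 active = inhibition above 50%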;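 note: 0% = DMSO wells and 100% = digitonin-killed cells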). To be noted: HepG2 viability, 24-48 h, at 10 µM, stronger effect = higher value.
For assay [3], the target named is L-lactate dehydrogenase (Plasmodium falciparum (isolate CDC / Honduras)) (UniProt Q27743). As to the kind of experiment: PfLDH activity inhibition – cell lysate, 3D7 strain, counter-screen for P. falciparum growth inhibition project (AID 2304).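 Note: 0% = vehicle and 100% = reference inhibitor.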 The note with it: P. falciparum 3D7 crude extract, LDH APAD/NBT absorbance; at 2 µM; stronger effect = higher value. On the technique in general: The purpose of a counterscreen is to sort out artefacts and off-target activity.
Chain of L-lactate dehydrogenase (Plasmodium falciparum (isolate CDC / Honduras)) (Q27743 whole entry, looked up): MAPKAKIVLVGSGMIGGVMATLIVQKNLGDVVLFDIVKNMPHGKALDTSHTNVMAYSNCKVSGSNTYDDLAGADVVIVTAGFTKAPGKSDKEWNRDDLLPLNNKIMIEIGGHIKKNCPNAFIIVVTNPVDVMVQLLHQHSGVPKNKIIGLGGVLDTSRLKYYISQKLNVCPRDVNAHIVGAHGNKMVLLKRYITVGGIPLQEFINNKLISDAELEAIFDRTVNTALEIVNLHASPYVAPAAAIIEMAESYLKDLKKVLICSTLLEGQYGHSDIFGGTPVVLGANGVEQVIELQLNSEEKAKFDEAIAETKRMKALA

Assay [4] in a line: inhibition of 3D7 malaria parasite growth – strain 3D7 (AID 2306).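 Note: 0% = DMSO wells and 100% = chloroquine plus artemisinin control wells.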 The note with it: P. falciparum 3D7 erythrocytic growth, LDH absorbance, 72 h; at 2 µM; stronger effect = higher value.
The target in assay [5] is Calcium-dependent protein kinase 1 (Plasmodium falciparum (isolate 3D7)) (UniProt P62344). As to the kind of experiment: PfCDPK1 kinase inhibitors, biochemical, TCAMS library (AID 1159585; cut-off not given, nearly all actives have IC50 up to about 0.98 µM;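 note: inhibitors leave more ATP so luminescence rises with inhibition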). The note with it: recombinant PfCDPK1, Kinase-Glo ATP depletion luminescence. (Kinase-Glo reads ATP consumption through a luciferase reaction.)
Chain of Calcium-dependent protein kinase 1 (Plasmodium falciparum (isolate 3D7)) (P62344 whole entry, looked up): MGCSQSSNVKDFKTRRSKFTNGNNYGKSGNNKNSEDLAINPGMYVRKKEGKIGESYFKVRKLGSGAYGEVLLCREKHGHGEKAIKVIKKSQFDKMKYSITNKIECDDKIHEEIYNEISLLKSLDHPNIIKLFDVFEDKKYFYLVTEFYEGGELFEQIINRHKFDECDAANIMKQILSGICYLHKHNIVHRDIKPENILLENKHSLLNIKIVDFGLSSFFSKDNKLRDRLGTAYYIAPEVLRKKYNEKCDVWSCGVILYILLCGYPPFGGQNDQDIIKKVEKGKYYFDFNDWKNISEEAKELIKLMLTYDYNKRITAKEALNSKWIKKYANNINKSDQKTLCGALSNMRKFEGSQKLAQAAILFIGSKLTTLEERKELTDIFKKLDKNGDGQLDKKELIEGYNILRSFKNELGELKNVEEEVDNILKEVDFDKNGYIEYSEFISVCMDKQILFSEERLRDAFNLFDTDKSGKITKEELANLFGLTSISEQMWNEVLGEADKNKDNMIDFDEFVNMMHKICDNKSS
Assay [6] addresses Plasmodium falciparum protein kinase 6 (PK6, PF3D7_1337100) (UniProt Q8IDW1). As to the kind of experiment: PfPK6 kinase inhibitors, biochemical, TCAMS library (AID 1159586). The note with it: recombinant PfPK6, Kinase-Glo ATP depletion luminescence.
Assay [7] deals with Protein kinase 7 (PK7), Plasmodium falciparum 3D7 (PF3D7_0213400) (UniProt Q7YTF7). As to the kind of experiment: inhibition of Plasmodium PK7 catalytic activity – biochemical, TCAMS antimalarial set, Kinase-Glo luminescence (AID 1159587). The note with it: recombinant PfPK7, Kinase-Glo ATP depletion luminescence.
Chain of Protein kinase 7 (PK7), Plasmodium falciparum 3D7 (PF3D7_0213400) (Q7YTF7 1-343): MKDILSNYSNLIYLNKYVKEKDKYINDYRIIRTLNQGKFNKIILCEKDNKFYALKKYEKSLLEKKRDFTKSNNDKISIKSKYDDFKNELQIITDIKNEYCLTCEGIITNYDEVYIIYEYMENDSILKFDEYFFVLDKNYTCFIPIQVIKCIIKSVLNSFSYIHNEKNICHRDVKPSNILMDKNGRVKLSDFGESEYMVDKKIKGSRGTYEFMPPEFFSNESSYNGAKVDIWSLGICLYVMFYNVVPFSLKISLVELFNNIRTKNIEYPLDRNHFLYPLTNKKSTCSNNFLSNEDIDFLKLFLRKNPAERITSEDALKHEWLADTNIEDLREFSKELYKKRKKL
In assay [8] the target is Calcium-dependent protein kinase 4 (Plasmodium falciparum (isolate 3D7)) (UniProt Q8IBS5). The assay can be described thus: PfCDPK4 kinase inhibitors, biochemical, TCAMS library (AID 1159588; cut-off not given, nearly all actives have IC50 up to about 0.91 µM). The note with it: recombinant PfCDPK4, Kinase-Glo ATP depletion luminescence.
Chain of Calcium-dependent protein kinase 4 (Plasmodium falciparum (isolate 3D7)) (Q8IBS5 whole entry, looked up): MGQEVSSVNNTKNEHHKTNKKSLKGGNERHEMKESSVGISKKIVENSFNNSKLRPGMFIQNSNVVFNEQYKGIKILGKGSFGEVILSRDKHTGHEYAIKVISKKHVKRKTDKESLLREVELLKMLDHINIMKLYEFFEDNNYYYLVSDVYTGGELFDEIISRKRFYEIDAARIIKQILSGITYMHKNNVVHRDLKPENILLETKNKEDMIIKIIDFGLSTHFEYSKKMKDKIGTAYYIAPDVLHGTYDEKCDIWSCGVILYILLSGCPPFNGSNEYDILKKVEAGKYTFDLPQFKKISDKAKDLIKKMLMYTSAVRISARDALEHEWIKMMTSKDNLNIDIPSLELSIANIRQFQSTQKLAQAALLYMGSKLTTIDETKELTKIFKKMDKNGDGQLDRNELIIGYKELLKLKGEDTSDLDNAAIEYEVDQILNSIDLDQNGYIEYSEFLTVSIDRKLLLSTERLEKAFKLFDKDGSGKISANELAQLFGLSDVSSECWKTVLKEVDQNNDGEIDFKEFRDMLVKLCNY
A short description of assay [9]: polyglutamine-triggered caspase-3 activation inhibitors, cell-based (AID 1583). The note with it: polyglutamine-induced caspase-3 activation, cell assay; stronger effect = higher value;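 tested at 10 µM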.
Assay [10] can be described thus: suppressors of polyQ aggregation in yeast, 75Q-TubU reporter (AID 1593). The note with it: Yeast 75Q polyglutamine aggregation reporter.
Assay [11] is described as follows: rescue of polyQ-huntingtin neuronal dysfunction in worms, whole organism, C. elegans mechanosensory neurons, N-terminal huntingtin (AID 1599). To be noted: touch response, stronger effect = higher value.
Assay [12] can be described thus: inhibitors of mitochondrial cytochrome c release, biochemical, purified mitochondria (AID 1603).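 Note: mouse liver mitochondria challenged with calcium chloride; signal normalized to the plate average as 100%.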 To be noted: stronger effect = lower value.
Assay [13] in a line: inhibitors of polyQ protein aggregation (AID 1604). To be noted: polyglutamine-induced protein aggregation inhibition assay; stronger effect = higher value; tested at 2.5 µM.
Assay [14] is described as follows: enhancers of glutamate uptake in motor neurons, MN-1 cell line (AID 1612).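 Note: tested at 1 µM final; 0% = mean of DMSO vehicle wells on each plate; positive means more glutamate uptake than control and negative means less.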 The note with it: MN-1 motor neuron cells, stronger effect = higher value.
Assay [15] can be described thus: reducers of polyQ inclusions in PC12 cells, cell-based, NGF-treated PC12, GFPQ80 (AID 1614).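 Note: lower means fewer inclusions and 0 means no inclusions at all.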 The note with it: PC12 NGF-treated GFP-polyQ80 inclusion reduction.
Assay [16] in a line: suppressors of polyglutamine aggregation in yeast, 75Q-TubH (AID 1616). To be noted: S. cerevisiae 75Q-TubH polyglutamine aggregation suppression; stronger effect = higher value.
A short description of assay [17]: modulation of C. elegans fzo-1 (AID 1259413).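 Note: fzo-1 mutant C. elegans worms in liquid wells.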 The note with it: C. elegans fzo-1 modulator screen, mean read-out; stronger effect = higher value.
Assay [18] in a line: differential killing of epithelial or mesenchymal cells, primary screen, imaging, PC-3E GFP, TEM4-18 mCherry, co-culture (AID 1345086;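 active = compounds killing one labelled cell type while sparing the other, by normalised counts and ratio limits, not self-fluorescent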;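 note: cells exposed to compound for 72 h before imaging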;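 for red/green cell ratio (normalised): normalised mesenchymal count divided by normalised epithelial count so high means epithelial killing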). The note with it: imaging cell counts, at 1 µM.
Assay [19] in a line: sensitizers of A549 cells to miR-34 induction, primary screen, imaging, A549 dox-inducible miR-34, nuclei and caspase counts (AID 1347080;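 active = compounds whose cell count with miR-34 switched on is under 0.7 times the count with it off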). The note with it: A549 miR-34 inducible, Hoechst nuclei count, 48 h.
The nature of assay [20]: survival rescue of mitochondrial mutant cells in low glucose, primary screen, MELAS cybrids, Rieske KO mouse fibroblasts, CellTiter-Glo (AID 1508586;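 active = mean z-score across replicates of 1.96 or higher in either the MELAS or the Rieske mutant cell line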;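 note: z relative to plate mean and SD of compound and empty wells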). On the technique in general: ATP-based viability assays read luminescence as a measure of living cells.
The target of assay [21] is NAD(+) hydrolase SARM1 (Homo sapiens) (UniProt Q6SZW1). As to the kind of experiment: SARM1 TIR NADase inhibitors, cell lysate, NAD-Glo luminescence (AID 1508614;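 active = compound whose remaining NAD level is above about 45 nM, limit read from the data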;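 note: higher remaining NAD means stronger inhibition of SARM1 NADase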). The note with it: SAM-TIR HEK293T lysate NADase, at 1 µM, stronger effect = higher value.
Chain of NAD(+) hydrolase SARM1 (Homo sapiens) (Q6SZW1 whole entry, looked up, the tested form may be a part): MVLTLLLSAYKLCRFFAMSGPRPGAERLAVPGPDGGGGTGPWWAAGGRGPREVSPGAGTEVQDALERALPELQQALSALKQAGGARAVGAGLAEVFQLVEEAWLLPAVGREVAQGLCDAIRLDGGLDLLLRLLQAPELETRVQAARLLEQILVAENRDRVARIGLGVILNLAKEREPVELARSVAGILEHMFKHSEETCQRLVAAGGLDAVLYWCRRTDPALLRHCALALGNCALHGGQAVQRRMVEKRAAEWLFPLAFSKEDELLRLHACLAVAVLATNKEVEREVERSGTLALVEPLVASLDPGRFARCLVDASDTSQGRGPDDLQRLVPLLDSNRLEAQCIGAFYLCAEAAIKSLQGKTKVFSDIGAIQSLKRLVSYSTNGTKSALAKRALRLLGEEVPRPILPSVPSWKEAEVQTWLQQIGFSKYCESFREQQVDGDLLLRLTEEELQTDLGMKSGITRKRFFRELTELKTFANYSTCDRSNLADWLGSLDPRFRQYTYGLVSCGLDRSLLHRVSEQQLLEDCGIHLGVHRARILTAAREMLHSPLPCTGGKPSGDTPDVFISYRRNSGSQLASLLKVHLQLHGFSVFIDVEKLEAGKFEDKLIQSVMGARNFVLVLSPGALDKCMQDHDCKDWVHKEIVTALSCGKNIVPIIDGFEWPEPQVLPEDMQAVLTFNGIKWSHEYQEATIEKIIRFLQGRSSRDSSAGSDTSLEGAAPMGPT
Assay [22] addresses Mitogen-activated protein kinase 7 (Homo sapiens) (UniProt Q13164). As to the kind of experiment: ERK5 transactivation activators in reporter cells, primary screen, cell-based, HTS (AID 1508626;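 active = luciferase signal above three times the same-plate solvent-only control wells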;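 note: luciferase driven by Gal4-ERK5 fusion binding five Gal4 sites before minimal TATA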). The note with it: HeLa Gal4-ERK5 transactivation, 18 h, at 5 µM, stronger effect = higher value.
A short description of assay [23]: viability rescue of complex I mutant cybrids, primary screen, cell-based, galactose medium, ATP luminescence (AID 1645843;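 active = z-score of at least 1.8 in each of two replicates, scored against plate mean and spread of sample wells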;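 note: positive z means more ATP and so rescue of galactose-driven cybrid death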). To be noted: complex I mutant cybrid cells, 72 h, stronger effect = higher value.
Assay [24] in a line: liver-stage malaria parasite growth inhibition, primary screen, cell-based, HepG2, luciferase luminescence, HepG2 viability (AID 624349; in the data active = parasite load remaining mostly below about 12%, no sharp cut-off; inactive = mostly above about 10%;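 note: 100% = mean of DMSO negative control wells on the same plate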). To be noted: P. berghei liver stage in HepG2, luciferase luminescence, concentration not given here; parasite load remaining: stronger effect = lower value; viability: measured here: HepG2 viability without parasites.
Assay [25] has as its system Aerobactin synthetase IucA (Klebsiella pneumoniae). The assay can be described thus: IucA aerobactin synthetase inhibitors, biochemical, Tocris library, absorbance (AID 1345561).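 Note: 100% = enzyme without compound and 0% = no enzyme.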 The note with it: purified IucA enzyme assay, absorbance (OD) read-out; stronger effect = lower value;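 tested at 8 µM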.
The mark [26] stands for this setting: stronger effect = lower value, cell number ratio, induced over uninduced.
[27] abbreviates: measured here: relative caspase fold change +Dox/-Dox.
Where [28] appears, read: measured here: total cells with miR-34 induction, stronger effect = lower value.
[29] abbreviates: measured here: total cells without miR-34 induction.
[30] abbreviates: MELAS cybrid survival, CellTiter-Glo 48 h, stronger effect = higher value.
The mark [31] stands for this setting: Rieske KO mouse fibroblast survival, CellTiter-Glo 72 h.

Chain of Plasmodium falciparum protein kinase 6 (PK6, PF3D7_1337100) (Q8IDW1 1-305): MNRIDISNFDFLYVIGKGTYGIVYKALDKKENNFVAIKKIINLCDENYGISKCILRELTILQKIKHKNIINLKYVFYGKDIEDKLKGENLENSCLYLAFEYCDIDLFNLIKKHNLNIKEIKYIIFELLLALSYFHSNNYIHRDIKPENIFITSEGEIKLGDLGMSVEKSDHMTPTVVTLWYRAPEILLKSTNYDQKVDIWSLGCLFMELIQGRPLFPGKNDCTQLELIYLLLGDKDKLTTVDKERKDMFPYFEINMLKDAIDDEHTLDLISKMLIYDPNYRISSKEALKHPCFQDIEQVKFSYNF
Chain of Mitogen-activated protein kinase 7 (Homo sapiens) (Q13164 whole entry, looked up, the tested form may be a part): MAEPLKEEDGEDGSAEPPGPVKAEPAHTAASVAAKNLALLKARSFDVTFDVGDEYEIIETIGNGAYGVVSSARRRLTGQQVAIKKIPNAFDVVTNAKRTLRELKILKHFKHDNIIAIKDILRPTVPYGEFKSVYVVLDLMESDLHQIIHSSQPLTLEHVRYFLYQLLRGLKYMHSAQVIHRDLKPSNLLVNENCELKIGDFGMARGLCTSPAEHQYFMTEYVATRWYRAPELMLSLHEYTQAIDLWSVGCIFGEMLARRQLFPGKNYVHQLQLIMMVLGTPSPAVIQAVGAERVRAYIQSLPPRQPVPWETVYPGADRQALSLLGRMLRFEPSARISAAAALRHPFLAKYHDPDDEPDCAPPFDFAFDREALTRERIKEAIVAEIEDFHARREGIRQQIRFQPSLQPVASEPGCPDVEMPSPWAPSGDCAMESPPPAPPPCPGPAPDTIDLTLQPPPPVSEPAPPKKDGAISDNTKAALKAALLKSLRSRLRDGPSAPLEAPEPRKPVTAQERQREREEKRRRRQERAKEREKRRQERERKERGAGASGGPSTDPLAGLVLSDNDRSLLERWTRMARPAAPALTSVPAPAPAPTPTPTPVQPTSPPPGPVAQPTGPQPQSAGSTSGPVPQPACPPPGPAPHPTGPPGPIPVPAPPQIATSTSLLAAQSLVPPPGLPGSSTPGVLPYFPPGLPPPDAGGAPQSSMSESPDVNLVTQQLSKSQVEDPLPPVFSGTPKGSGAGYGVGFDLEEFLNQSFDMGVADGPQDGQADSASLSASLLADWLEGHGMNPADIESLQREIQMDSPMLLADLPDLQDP

As a reminder, the inhibition is the change of the read-out against control, counted positive when it falls. `O=C(NC(Nc1ccc([N+](=O)[O-])cc1)C(Cl)(Cl)Cl)c1cccc(Cl)c1` (centres undefined): the growth inhibition in assay [1] was 17% (inactive); in assay [4], 92% (active). Besides, the inhibition is -2% (inactive) in assay [2] and 0% (inactive) in assay [3]. The result in assay [5], in assay [6], in assay [7] and in assay [8] was inactive.

On to `Cc1cc(CNCCCCCCCNCc2cccc([N+](=O)[O-])c2)ccc1O`, for which the growth inhibition in assay [1] was -5% (inactive); in assay [4], 100% (active). The inhibition was 6% (inactive) in assay [2] and -1% (inactive) in assay [3]. Also, the result in [5], in assay [6], in [7] and in [8] was inactive.

With `COc1ccc2nccc([C@@H](O)CN3CCC(NCc4ccc5c(c4)nnn5C(C)C)CC3)c2c1`, the figures for the growth inhibition in assay [1] and in [4] were 40% (inactive) and 100% (active), respectively. Besides, the inhibition was 15% (inactive) in assay [2] and 0% (inactive) in [3]. Further, the result in assay [5], in assay [6], in [7] and in assay [8] was inactive.

Regarding `O=C(NC1CCN(Cc2ccccc2)CC1)c1ccc(-c2nc3cc(F)c(F)cc3[nH]2)s1`, the results for the growth inhibition in assay [1] and in assay [4] were 97% (active) and 101% (active), respectively. For the same compound, the inhibition is 6% (inactive) in [2] and 1% (inactive) in assay [3]. The outcome in assay [5], in assay [6], in [7] and in assay [8] was inactive.

`C=C[C@H]1CN2CC[C@H]1C[C@@H]2[C@@H](O)c1ccnc2ccc(OC)cc12`: the figures for the inhibition in [9], in assay [2] and in assay [3] were 12.3%, -11% (inactive) and -3% (inactive), respectively. Moreover, the score in assay [10] worked out at 1.3. In assay [11], this compound gave a rescue above control of -0.47. In assay [12], the cytochrome c release ratio came to 1.12. Also, the inhibition of aggregation in assay [13] worked out at 54.5%. Moreover, the glutamate uptake change in assay [14] worked out at 12.1%. Besides, the inclusion score in assay [15] is 2. In assay [16], the aggregation suppression score came to 1.24. The figures for the growth inhibition in assay [1] and in assay [4] were 95% (active) and 98% (active), respectively. The result in assay [5], in assay [6], in assay [7] and in [8] was inactive. In addition, in assay [17], the mean signal was 302 (active). Moreover, the red/green cell ratio (normalised) in assay [18] (actives lie on both sides, counts scaled to control wells, 1 = unselective) was 1.14 (inactive). Moreover, the values for the normalised cell number in [18] (measured here: epithelial PC-3E GFP cell survival) and in [18] (measured here: mesenchymal TEM4-18 mCherry cell survival) were 1.07 and 1.22, respectively. Moreover, the fold change was 0.965 (inactive) and 0.96 (inactive) and 0.929 (inactive) in assay [19] (setting [26]); 1.07 and 0.67 and 3.94 in assay [19] (setting [27]). For the same compound, the cell count is 9710 and 7980 and 11400 in assay [19] (setting [28]); 10100 and 8310 and 12200 in [19] (setting [29]). The z-score in assay [20] (setting [30]) was 0.598 (inactive); in assay [20] (setting [31]), 0.401; in assay [23], 0.055 (inactive). The remaining NAD in [21] is 10 nM (inactive). Further, the luciferase signal in assay [22] was 84 AU (inactive).

By viability is commonly meant a read-out of living cells in per cent, often relative to untreated cells. The remaining activity is the signal under treatment as a percentage of the control signal. On to `COc1ccc(Cl)cc1NC(=O)Nc1cc(C)nc2ccccc12`, for which the growth inhibition in assay [1] is 99% (active); in assay [4], 101% (active). In addition, the values for the inhibition in [2] and in assay [3] were 10% (inactive) and -3% (inactive), respectively. Further, in [24], the parasite load remaining was 55.8% (inactive). For the same compound, in assay [24], the viability was 153%. In addition, the outcome in assay [5], in [6], in assay [7] and in [8] was inactive. The remaining activity in [25] was 102% (inactive). For the same compound, the fold change in assay [19] (setting [26]) was 0.905 (inactive) and 1.03 (inactive); in assay [19] (setting [27]), 0.387 and 0.813. Also, the cell count is 6720 and 4040 in [19] (setting [28]); 7420 and 3920 in [19] (setting [29]). For the same compound, the z-score in [20] (setting [30]) was -0.407 (inactive); in assay [20] (setting [31]), 0.602; in assay [23] it was -0.645 (inactive).
